From PubChem BioAssay
Activity calls are given as the source filed them. Unless noted, how the calls were made is not given here.

Legend:
[1] = compounds binding Alexa647 anti-His antibody – biochemical, small-molecule microarray, 635 nm fluorescence, artefact control for SMM control protein annotation, primary screen (AID 1128); conditions: higher = more signal;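 further: score merges feature fluorescence with signal-to-noise for each printed compound spot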
[2] = system: Human papillomavirus type 1a E7 protein (residues 1-88); assay: HPV1a E7 small-molecule binders, primary screen, biochemical, small-molecule microarray, residues 1-88, 635 nm (AID 1129); conditions: small-molecule microarray binding, fluorescence 635 nm; higher = more signal
[3] = biological target: Focal adhesion kinase 1 (Homo sapiens) (UniProt Q05397); assay: PTK2 protein binding on printed compound slides – biochemical, small-molecule microarray, 635/667 nm fluorescence, BSA, DTT, primary screen (AID 1130); conditions: 635 nm fluorescence, higher = more signal;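 further: composite of spot emission at 667 nm and signal to noise over triplicate slides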
[4] = system: Fibrinogen (Alexa647-labelled); assay: Alexa647-fibrinogen binding to printed small molecules – biochemical, small-molecule microarray, 635/667 nm fluorescence, artefact control for SMM control-protein annotation, profiling panel (AID 1131); conditions: fibrinogen-A647 binding fluorescence, higher = more signal;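 further: z-score merges 667 nm fluorescence with per-spot signal-to-noise over triplicate slides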
[5] = biological target: Follistatin (Homo sapiens) (UniProt P19883); assay: FST protein binding to printed compounds – biochemical, small-molecule microarray, 635/667 nm fluorescence, primary screen (AID 1132); conditions: 635 nm fluorescence, higher = more signal
[6] = biological target: Fibroblast growth factor 2 (Homo sapiens) (UniProt P09038); assay: basic fibroblast growth factor binding to printed compounds – biochemical, small-molecule microarray, 635/667 nm fluorescence, primary screen (AID 1133); conditions: FGF2, fluorescence 635/667, higher = more signal
[7] = JC-1 mitochondrial potential readout, lung cancer cells – cell-based, A549, JC-1 fluorescence, basal, 24 h, 100 nL, profiling panel (AID 1138); conditions: higher = more signal;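 further: A549 lung adenocarcinoma cells under basal conditions with no added stimulus; test concentration not given here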
Lefty1 = Lefty1 protein binding to printed compounds – biochemical, small-molecule microarray, 635/667 nm fluorescence, primary screen (AID 1139); conditions: fluorescence 635/667, higher = more signal
[8] = system: wheat germ agglutinin (Triticum aestivum), Alexa647-labelled; assay: Alexa647-WGA lectin binding to printed small molecules – biochemical, small-molecule microarray, 635/667 nm fluorescence, artefact control for SMM control-protein annotation, profiling panel (AID 1140); conditions: WGA-A647 binding, 635 nm fluorescence, higher = more signal;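 further: score merges 667 nm feature emission with signal to noise over triplicate slides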
[9] = biological target: Luciferin 4-monooxygenase (Photinus pyralis) (UniProt P08659); assay: inhibition of purified Photinus pyralis luciferase – biochemical, luminescence, purified enzyme, 2006 set, primary screen (AID 1141); conditions: purified firefly luciferase, SteadyGlo luminescence, 30 min; higher = more signal, called active from +8 up or from −8 down;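 further: cell-free assay with purified firefly luciferase at 100 ng per well in PBS; test concentration not given here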
[10] = system: Wnt5a (protein binding on small-molecule microarray); assay: small molecules binding Wnt5a protein – biophysical, small-molecule microarray, 635/667 nm fluorescence, primary screen (AID 1142); conditions: 635 nm fluorescence, higher = more signal;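 further: fluorescence read at 667 nm with signal to noise per printed feature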
[11] = ATP-based viability of Huh7 replicon cells – cell-based, CellTiter-Glo luminescence, basal, 48 h, cytotoxicity control for HCV replication inhibitor project, primary screen (AID 1143); conditions: higher = more signal, called active from +8 up or from −8 down;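 further: Huh7 hepatoma cells carrying a hepatitis C replication reporter with no stimulus; test concentration not given here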
[12] = Pseudomonas biofilm growth suppression – PAO1 strain, BacTiter-Glo luminescence, LB-PBS, primary screen (AID 1144); conditions: P. aeruginosa PAO1 biofilm, 12 h, higher = more signal
[13] = basal CRE-LacZ reporter activity in PC12 – cell-based, unstimulated, primary screen (AID 1145); conditions: no forskolin, luminescence, 4.5 h, higher = more signal, called active from +8 up or from −8 down
[14] = forskolin-driven CRE-LacZ activity in PC12 – cell-based, CRE-LacZ reporter, forskolin-stimulated, primary screen (AID 1146); conditions: luminescence, 4.5 h, higher = more signal, called active from +8 up or from −8 down;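 further: PC12 cells with 6xCRE LacZ reporter stimulated by forskolin 10 µM; beta-galactosidase reporter signal reflecting CREB driven transcription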
[15] = biological target: Streptavidin (Streptomyces avidinii) (UniProt P22629); assay: compounds binding control protein streptavidin – biophysical, small-molecule microarray, 635/667 nm fluorescence, artefact control for SMM compound annotation, primary screen (AID 1147); conditions: higher = more signal;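 further: signal reflects streptavidin binding to arrayed compounds as a control protein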
[16] = probe aInhba binding on compound microarray – biochemical, small-molecule microarray, 635/667 nm fluorescence, primary screen (AID 1148); conditions: higher = more signal;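 further: score merges 667nm spot fluorescence with signal-to-noise for antibody binding to printed compounds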
Torsin-1A (Homo sapiens) [17] = biological target: Torsin-1A (Homo sapiens) (UniProt O14656); assay: TOR1A wild-type binding on microarray – cell lysate, small-molecule microarray, lysate, 635/667 nm, primary screen (AID 1149); conditions: COS7 hTOR1A-WT lysate, 635 nm fluorescence, higher = more signal
Torsin-1A (Homo sapiens) [18] = biological target: Torsin-1A (Homo sapiens) (UniProt O14656); assay: torsin A mutant lysate binding on microarrays – cell lysate, small-molecule microarray, COS7 lysate, 635/667 nm fluorescence, primary screen (AID 1150); conditions: COS7 hTOR1A mutant lysate, 635 nm fluorescence, higher = more signal;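 further: score pools 667 nm emission and signal to noise measuring lysate protein binding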
[19] = system: Sonic hedgehog protein (Shh); assay: Sonic hedgehog microarray binding compounds – biochemical, small-molecule microarray, 635/667 nm fluorescence, primary screen (AID 1151); conditions: 635 nm fluorescence, higher = more signal;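 further: Shh protein binding to compounds spotted on small-molecule microarray slides; score combines spot fluorescence intensity with signal-to-noise across triplicate slides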

Chain of Torsin-1A (Homo sapiens) (O14656 whole entry, looked up): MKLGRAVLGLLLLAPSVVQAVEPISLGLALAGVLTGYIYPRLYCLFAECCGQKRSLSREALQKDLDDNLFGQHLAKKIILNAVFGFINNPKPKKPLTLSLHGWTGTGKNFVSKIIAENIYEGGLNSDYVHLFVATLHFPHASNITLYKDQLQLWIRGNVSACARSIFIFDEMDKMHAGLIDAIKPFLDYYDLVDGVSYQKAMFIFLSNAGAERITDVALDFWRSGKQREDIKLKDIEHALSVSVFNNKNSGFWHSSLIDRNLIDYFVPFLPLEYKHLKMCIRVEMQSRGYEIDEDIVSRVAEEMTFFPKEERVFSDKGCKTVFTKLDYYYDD
Chain of Focal adhesion kinase 1 (Homo sapiens) (Q05397 whole entry, looked up): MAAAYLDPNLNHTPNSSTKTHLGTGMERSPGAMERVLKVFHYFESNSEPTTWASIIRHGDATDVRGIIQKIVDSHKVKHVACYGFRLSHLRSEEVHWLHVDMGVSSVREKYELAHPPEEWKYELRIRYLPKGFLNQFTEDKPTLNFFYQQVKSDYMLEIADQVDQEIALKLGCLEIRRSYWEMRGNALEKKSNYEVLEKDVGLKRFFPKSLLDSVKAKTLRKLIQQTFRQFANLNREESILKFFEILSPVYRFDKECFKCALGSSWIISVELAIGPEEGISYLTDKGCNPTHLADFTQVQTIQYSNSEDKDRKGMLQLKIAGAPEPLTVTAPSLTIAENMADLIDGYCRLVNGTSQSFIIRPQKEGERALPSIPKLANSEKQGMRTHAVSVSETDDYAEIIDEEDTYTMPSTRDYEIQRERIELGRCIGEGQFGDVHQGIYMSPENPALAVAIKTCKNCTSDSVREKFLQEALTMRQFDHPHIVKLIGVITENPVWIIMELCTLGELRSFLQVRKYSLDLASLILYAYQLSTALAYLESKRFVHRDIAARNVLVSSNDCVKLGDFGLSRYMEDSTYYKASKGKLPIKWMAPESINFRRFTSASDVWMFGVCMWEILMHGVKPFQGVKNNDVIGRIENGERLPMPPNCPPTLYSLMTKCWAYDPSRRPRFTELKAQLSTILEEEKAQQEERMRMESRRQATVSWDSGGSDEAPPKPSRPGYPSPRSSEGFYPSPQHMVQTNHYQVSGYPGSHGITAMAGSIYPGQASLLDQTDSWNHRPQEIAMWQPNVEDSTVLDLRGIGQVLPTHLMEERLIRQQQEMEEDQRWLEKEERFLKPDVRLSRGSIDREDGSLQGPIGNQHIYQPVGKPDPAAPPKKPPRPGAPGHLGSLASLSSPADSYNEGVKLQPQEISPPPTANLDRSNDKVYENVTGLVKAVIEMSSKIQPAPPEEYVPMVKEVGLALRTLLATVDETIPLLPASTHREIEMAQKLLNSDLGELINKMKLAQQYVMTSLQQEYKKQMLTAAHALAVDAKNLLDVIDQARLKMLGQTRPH
Chain of Luciferin 4-monooxygenase (Photinus pyralis) (P08659 whole entry, looked up): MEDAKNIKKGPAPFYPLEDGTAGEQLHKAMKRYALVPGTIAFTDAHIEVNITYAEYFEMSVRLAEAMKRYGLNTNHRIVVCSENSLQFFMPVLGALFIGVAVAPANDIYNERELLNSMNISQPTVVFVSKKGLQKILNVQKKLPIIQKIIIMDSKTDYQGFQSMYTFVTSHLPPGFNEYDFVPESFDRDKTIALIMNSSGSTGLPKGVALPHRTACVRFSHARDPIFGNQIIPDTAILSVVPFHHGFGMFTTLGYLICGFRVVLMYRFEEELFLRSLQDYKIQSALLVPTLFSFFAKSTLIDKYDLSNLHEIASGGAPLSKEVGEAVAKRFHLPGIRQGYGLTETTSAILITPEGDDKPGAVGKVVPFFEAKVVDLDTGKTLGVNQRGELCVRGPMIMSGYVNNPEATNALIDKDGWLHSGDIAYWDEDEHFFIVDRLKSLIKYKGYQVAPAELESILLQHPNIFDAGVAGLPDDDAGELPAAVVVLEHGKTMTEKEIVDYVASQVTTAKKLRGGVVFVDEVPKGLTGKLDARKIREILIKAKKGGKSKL
Chain of Fibroblast growth factor 2 (Homo sapiens) (P09038 whole entry, looked up): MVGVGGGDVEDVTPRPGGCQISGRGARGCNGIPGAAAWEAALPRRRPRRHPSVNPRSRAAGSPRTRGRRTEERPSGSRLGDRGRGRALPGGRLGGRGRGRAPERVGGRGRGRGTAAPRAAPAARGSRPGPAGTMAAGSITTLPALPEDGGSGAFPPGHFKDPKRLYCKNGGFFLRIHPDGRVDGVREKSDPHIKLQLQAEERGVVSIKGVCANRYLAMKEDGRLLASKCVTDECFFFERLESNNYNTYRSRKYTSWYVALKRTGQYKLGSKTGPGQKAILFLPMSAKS
Chain of Follistatin (Homo sapiens) (P19883 whole entry, looked up): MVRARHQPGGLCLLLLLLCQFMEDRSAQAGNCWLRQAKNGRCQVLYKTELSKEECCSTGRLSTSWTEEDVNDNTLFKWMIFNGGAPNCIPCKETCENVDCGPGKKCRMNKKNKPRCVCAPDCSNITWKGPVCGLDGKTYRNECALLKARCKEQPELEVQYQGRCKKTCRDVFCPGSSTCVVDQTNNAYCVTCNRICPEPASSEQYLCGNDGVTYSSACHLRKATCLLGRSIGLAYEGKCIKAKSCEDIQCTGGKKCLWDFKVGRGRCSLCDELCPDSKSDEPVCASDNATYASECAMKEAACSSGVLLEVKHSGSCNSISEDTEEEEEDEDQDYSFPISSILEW
Chain of Streptavidin (Streptomyces avidinii) (P22629 whole entry, looked up): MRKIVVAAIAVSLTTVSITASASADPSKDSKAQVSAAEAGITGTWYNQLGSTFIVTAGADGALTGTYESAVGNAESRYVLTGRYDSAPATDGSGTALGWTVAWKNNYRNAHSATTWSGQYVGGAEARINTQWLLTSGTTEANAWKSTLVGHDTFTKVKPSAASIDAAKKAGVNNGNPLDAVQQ

Row | Structure (SMILES) | composite z-score [1] | composite z-score [2] | composite z-score [3] | composite z-score [4] | composite z-score [5] | composite z-score [6] | z-score [7] | composite z-score (Lefty1) | composite z-score [8] | z-score [9] | composite z-score [10] | z-score [11] | z-score [12] | z-score [13] | z-score [14] | composite z-score [15] | composite z-score [16] | composite z-score (Torsin-1A (Homo sapiens) [17]) | composite z-score (Torsin-1A (Homo sapiens) [18]) | composite z-score [19]
1 | O=C1NC(=O)C2C1C=CC(C(O)CCc1ccccc1)N2Nc1ccccn1 (stereo not given) | -0.0572 | 0.495 | 0.318 | 0.415 | 0.269 | -0.157 | 0.681 | -0.139 | 0.589 | -1.13 (inactive) | 0.149 | -0.466 (inactive) | -0.922 (inactive) | 0.433 (inactive) | -0.382 (inactive) | 0.179 | -0.0849 | 0.0825 | 0.486 | 0.0046
2 | CCCC=C(CCC)[C@@H](NC(=O)Cc1ccccc1)c1ccc(C(=O)OC)cc1 | 1.2 | 0.821 | 0.563 | 0.714 | 0.28 | 0.0515 | -0.298 | -0.365 | 1.03 | 1.54 (inactive) | 0.372 | -2.2 (inactive) | 0.354 (inactive) | 0.0041 (inactive) | 0.545 (inactive) | 1.68 | 0.376 | -0.0377 | -0.414 | -0.284
3 | NCCCCCCNC(=O)[C@H]1C[C@H]2C(=O)N3CCC[C@H]3C(=O)N2[C@H]1c1ccc(O)cc1 | 2.79 | 0.609 | 1.1 | 0.437 | 1.36 | 1.66 | -0.712 | 0.918 | 0.752 | 0.24 (inactive) | 0.214 | -0.734 (inactive) | 0.131 (inactive) | 0.0084 (inactive) | -0.27 (inactive) | 0.0381 | 0.0047 | 0.624 | 0.553 | 1.86
4 | COCCOC(=O)N1C(=O)[C@@]2(c3cc(C#CC4(O)CCCCCC4)ccc31)[C@H](C(=O)N1CCN(c3ncccn3)CC1)[C@H]1C(=O)O[C@H](c3ccccc3)[C@H](c3ccccc3)N1[C@@H]2c1ccc(O)cc1 | 1.47 | 1.19 | 0.206 | 0.676 | 0.91 | 0.35 | -0.328 | 0.354 | 1.04 | -1.46 (inactive) | 0.521 | -1.45 (inactive) | 0.148 (inactive) | -0.375 (inactive) | 0.505 (inactive) | -0.0314 | 0.0982 | 0.553 | 0.432 | 0.481
5 | Cc1ccc(N2C(=O)c3ccccc3[C@](C)(C(=O)NC(C)C)[C@@H]2c2ccc(CO)cc2)nc1 | -2.03 | -1.29 | -1.72 | -2.28 | -0.739 | -0.276 | 0.0388 | -2.28 | 0.654 | -1.01 (inactive) | -0.281 | 0.328 (inactive) | 0.306 (inactive) | 0.155 (inactive) | 0.521 (inactive) | -1.78 | -0.289 | -3.17 | 0.758 | -0.974
